Assay results: ChEMBL document CHEMBL3988442, “University of Dundee, Small-Polar-MMV Screening Library” (2021)
Out of some 48,000 compounds screened, about 13,000 (27%) showed an effect of 50% or more. This is one part of the list.

system: Wolbachia pipientis; assay: Anti-Wolbachia Cell-Based Screen; format: functional; design: scale not given: in the data most compounds retested in dose-response had high values; settings: 5 µM

Row | Structure (SMILES) | Percent Effect
1 | CCc1cn[nH]c1C1CCCN(C(=O)c2cc(C(C)C)on2)C1 (stereo not given) | 3.205%
2 | CCN(C(=O)CN1CCC(c2n[nH]c(C3CC3)n2)CC1)C1CC1 | 20.34%
3 | CN1CCC(NC(=O)c2cc(Cl)cc(Br)c2O)C1=O (stereo not given) | 99.64%
4 | CCN(C)CC(=O)N1CCCC(c2nnc(CN3CCOCC3)n2C)C1 (stereo not given) | 14.42%
5 | CN(C)C1CN(C(=O)Nc2cccc(OC(F)F)c2)C1 | -11.25%
6 | COCCc1noc(CN2CCCCC2Cn2cccn2)n1 (stereo not given) | 100.4%
7 | O=C(c1cnn2c1OCCC2)N1CCC(Cc2ccccc2)CC1 | 143.8%
8 | CC(C)(NC(=O)c1coc(COc2cccc(F)c2)n1)C(N)=O | 11.65%
9 | CN(Cc1cn2c(n1)CN(C(=O)N(C)C)CC2)Cc1ccco1 | 3.747%
10 | CN(CC1Cc2ccccc2CN1C)C(=O)CSc1nccn1C (stereo not given) | -6.855%
11 | Cn1ncc2c(N3CCN(C(=O)c4ccsc4)CC3)ncnc21 | 110.5%
12 | CCn1c(C)nnc1CN(C)C1CCN(Cc2ccccn2)C1 (stereo not given) | 15.92%
13 | CN(C)CCOC1CC2(CCN(c3cnccn3)CC2)c2ccccc21.O=C(O)C(F)(F)F (stereo not given) | -0.2574%
14 | O=C(NCC1COC2(CCOCC2)O1)c1csc(-c2cccc(Cl)c2)n1 (stereo not given) | 108.1%
15 | Cn1ccc2c(C(=O)NCCCN3CCCC3)cccc21 | 7.133%
16 | CC(C)N(C)Cc1nnc2n1CCN(CC1CC1)CC2.O=C(O)C(F)(F)F.O=C(O)C(F)(F)F | 9.045%
17 | O=C(NCC1(Sc2ccccc2)CC1)c1c[nH]nn1 | 96.18%
18 | O=C(NCc1ccco1)[C@@]12CCO[C@@H]1CCN(Cc1nccs1)C2 | -2.827%
19 | CCn1ncc2c1C(COC)N(C(=O)Cc1cccs1)CC2 (stereo not given) | 110.7%
20 | CCc1noc(CN2CCN(C(=O)c3ccccn3)CC2)n1 | -5.851%
21 | Cc1cc(N2CCCC2c2cnccn2)ncn1 (stereo not given) | -8.281%
22 | O=C(O)C(F)(F)F.c1c2c(nn1CC1CCOCC1)C(CNC1CCOCC1)OCC2 (stereo not given) | -44.92%
23 | CC(C)OCc1ccc(CNc2cncc(-n3cccn3)n2)cc1 | 123.9%
24 | O=C(CN1CCCC1=O)NCc1cccnc1Oc1ccc(F)c(F)c1 | -46.82%
25 | CSc1ccsc1C(=O)NC(Cc1ccccc1)C(N)=O (stereo not given) | -23.55%
26 | CCc1ncnc2c1CCN(Cc1ccccn1)CC2.O=C(O)C(F)(F)F.O=C(O)C(F)(F)F | 16.56%
27 | Oc1nnc(-c2cccs2)c2sc(N3CCCCC3)nc12 | 11%

Row | Structure (SMILES) | Percent Effect
28 | Cc1cc2nc(C(C)C)cc(NCCc3cccn3C)n2n1 | 113.2%
29 | Cc1cccc(CN2C[C@H]3C[C@H](C(=O)NCc4cccnc4)[C@@H](C2)O3)c1.O=C(O)C(F)(F)F.O=C(O)C(F)(F)F | -0.193%
30 | CC(C)S(=O)(=O)NCc1cccnc1Oc1ccc(F)cc1F | -8.317%
31 | C1CCC(CSc2nnnn2C2CC2)OC1 (stereo not given) | -5.592%
32 | COc1cccc(CNC(=O)N2CCN(Cc3cc(C)on3)CC2)c1 | -11.4%
33 | CCOCC(=O)Nc1cc(C)cnc1OC | -15.44%
34 | Cc1cccc(N2CCC3(CCCC(=O)N3)CC2)n1.O=C(O)C(F)(F)F | -22.27%
35 | COc1ccccc1-c1ccc(C(=O)N2C[C@H]3CC[C@@H]2CN(C)C3)cc1 | 3.488%
36 | CN(Cc1cc(Cl)ccc1Cl)Cc1ncnn1C | 20.54%
37 | CCc1nnc(CSc2ccccn2)o1 | -8.933%
38 | CC(NC(=O)c1csnn1)c1ccc(OCC2CC2)c(F)c1 (stereo not given) | 3.063%
39 | CC(NC(=O)NCCN1CCCCCC1=O)c1ccc(Cl)s1 (stereo not given) | -4.831%
40 | CN1CCN(Cc2ccc(Cl)cc2)CC1C(=O)O (stereo not given) | 102.4%
41 | Cc1noc(C2CN(Cc3ccc4c(c3)CCO4)C2)n1.O=C(O)C(=O)O | 22.63%
42 | Cc1nccn1CCCC(=O)N1CCC(N(C)c2cccnn2)CC1 | 114.4%
43 | N#Cc1ccccc1N1CCC(Nc2nccnc2C#N)CC1 | -4.6%
44 | CS(=O)(=O)NCc1cncc2c1CCN(C(=O)N1CCCC1)C2.Cl | 112.8%
45 | CCN1CCCC(C)(C(=O)NCc2nccn2Cc2ccccc2)C1 (stereo not given) | 105.1%
46 | COc1ccc(C)cc1CC(=O)N1CC[C@@]2(CCCO2)[C@@H](O)C1 | 110.1%
47 | O=C(O)C(F)(F)F.O=C(c1ccccn1)N1CCc2ncc(Cn3cccn3)n2CC1 | 108.7%
48 | O=C1CC(N(C(=O)c2ccc3c(c2)CCC3)C2CC2)C(=O)N1 (stereo not given) | -12.36%
49 | COCc1cc(NCCc2ccc(F)cc2)n2nccc2n1 | -0.9559%
50 | Cc1ccc(CN2CCC(n3cc(CN4CCC(O)CC4)nn3)CC2)s1 | -6.735%
51 | CCCn1cnnc1CN(C)C(=O)C1CCCN(C2CCN(C)CC2)C1 (stereo not given) | 120.4%
52 | O=C(NCC[S+]([O-])c1ccccc1)NCC(F)(F)F (stereo not given) | -2.779%
53 | COc1ccc(C(=O)N2CCC3(CCC(=O)N(C(C)C)C3)CC2)cc1C | 7.605%
54 | CC(C)N(C)C(=O)C1CSCN1S(=O)(=O)c1cc(Cl)ccc1Cl (stereo not given) | -2.04%

Row | Structure (SMILES) | Percent Effect
55 | COc1ccc(CN2CC[C@@H]3[C@H]2CCC(=O)N3c2cnn(C)c2)cc1.O=C(O)C(F)(F)F | 83.34%
56 | CN(Cc1ccco1)C(=O)CN1CCCC1c1cccs1 (stereo not given) | -12.25%
57 | CC(C)c1cc(C(=O)N(C)Cc2cccc3ncccc23)n(C)n1 | -7.2%
58 | CC(C)NC(=O)N1CCN(c2ccc(Cl)nn2)C(=O)C1 | 110.8%
59 | O=C(NCCn1cccc1)C(c1cccnc1)N1CCCC1 (stereo not given) | 4.567%
60 | COc1ccc(CN2CCCC2Cn2nc(C)nc2C)cc1F (stereo not given) | -0.5946%
61 | CC(=O)NC1CCc2ccc(S(=O)(=O)NCc3ncccc3C)cc21 (stereo not given) | 37.01%
62 | O=C(c1ccnc(-n2ccnc2)c1)N1CCCC(n2cccn2)C1 (stereo not given) | 103.2%
63 | O=C1CCCCCN1CCC(=O)N1CCCC(c2ccn[nH]2)C1 (stereo not given) | 2.164%
64 | Cc1cc(N2CCOC(c3ccncn3)C2)ncn1 (stereo not given) | 99.32%
65 | CC(C)c1nn(C)c(N(C)C)c1CNCC(O)c1cccc(F)c1 (stereo not given) | 133.5%
66 | Cc1ccc([C@]2(O)CC[C@H]3CN(Cc4cccc(F)c4F)C[C@H]32)nc1.O=C(O)CC(O)(CC(=O)O)C(=O)O | 118%
67 | COc1ccccc1OC1(C(=O)O)CCN(c2nccnc2OC)CC1 | -49.7%
68 | CCc1ncc(CNC2CC(=O)N(CCc3cccc(Cl)c3)C2)cn1 (stereo not given) | -5.676%
69 | CN1C(=O)CC2(CCN(Cc3cnn(C)c3)CC2)c2ccccc21 | 0.9694%
70 | C[C@@H]1CN(c2ccc(Cl)cn2)C[C@@]1(O)C1CC1 | 109.5%
71 | CNC(=O)C1Cn2ccnc2C2(CCN(C(=O)CC3CCCC3)CC2)O1.O=C(O)C(F)(F)F (stereo not given) | -0.06928%
72 | CNC(=O)CSC(C)c1ccc(Br)cc1 (stereo not given) | -4.092%
73 | Cn1nc(Cn2ccnc2)c2c1CN(c1nccs1)C2.O=C(O)C(F)(F)F.O=C(O)C(F)(F)F | 4.707%
74 | CC(C)(C)c1noc(CCCC(=O)N2CCNC(=O)C2)n1 | -4.153%
75 | COC1CCN(C(=O)Cn2ccc3ccccc32)CC1 | 0.3613%
76 | N#Cc1ccc(CN2CCC(c3ccnn3CCO)CC2)cc1 | -5.885%
77 | CN(Cc1ccccc1)CC(C)(C)NC(=O)c1ccc(C(N)=O)cn1 | 12.65%
78 | CC(=O)N1CCN(Cc2ccsc2)CC2(CC(=O)N(C)C2)C1.O=C(O)C(F)(F)F (stereo not given) | 101.7%
79 | O=C(NC[C@H]1COCc2nc3cc(F)ccc3n21)c1cccnc1 | -2.363%
80 | CCOc1ccc(CC(=O)N2CCN(c3nccn3C)CC2)cc1.Cl | -3.351%
81 | CC(C)Nc1ccnc(N2Cc3cnc(C(C)(C)C)nc3C2)n1 | 10.33%

Row | Structure (SMILES) | Percent Effect
82 | Cc1ccc(CN2CCOCC2c2[nH]ncc2C)cn1 (stereo not given) | 135.2%
83 | OCCN1CCC(CNCc2cn(-c3ccccc3)nn2)CC1 | 3.58%
84 | Cc1nc(CN2CCCC(CCc3ccc(F)c(F)c3)C2)c[nH]1 (stereo not given) | -4.452%
85 | CCCC(=O)NCCc1nc(N(C)C)ncc1-c1ccncc1 | 150.4%
86 | O=C(CC1CC1)N1CCC2(CC1)CN(Cc1cccnc1)C(=O)CO2.O=C(O)C(F)(F)F | 85.91%
87 | COCCN1C(=O)CC(c2cccnc2)C12CCN(C(=O)C1CC1)CC2.O=C(O)C(F)(F)F (stereo not given) | 106.6%
88 | N#CCc1ccc(NC(=O)N[C@H](CO)Cc2ccc(O)cc2)cc1 | -6.882%
89 | COc1cccc(CN2CC(O)CN(S(C)(=O)=O)CC2=O)c1OC (stereo not given) | 96.57%
90 | c1ccc(-c2nc(CNC3CCc4ncnn4C3)co2)cc1 (stereo not given) | 3.463%
91 | O=C(NCc1ccc(Cl)s1)c1cc(CN2CCCC(O)C2)on1 (stereo not given) | 3.439%
92 | CCn1c(N)nc2cc(C(=O)N3CCN(c4ccncc4)CC3)cnc21 | -2.234%
93 | O=C(Cc1ccsc1)N1C[C@@H]2OCCN(c3cnccn3)[C@@H]2C1.O=C(O)C(F)(F)F | 19.14%
94 | CN1CCN(S(=O)(=O)c2cncc(F)c2)c2ccccc2C1 | -3.116%
95 | COCc1noc(C2(c3ccc(F)cc3)CCOCC2)n1 | -32.93%
96 | O=S1(=O)C[C@@H]2[C@H](C1)N(Cc1cc(F)cc(Cl)c1)CCN2CCO | 3.698%
97 | CCC(SC)C(=O)N1CCC(n2ccnn2)CC1 (stereo not given) | 9.459%
98 | CN(C)C(=O)NC1COC2(CCN(S(=O)(=O)c3ccccc3)CC2)C1 (stereo not given) | 5.169%
99 | COc1ncccc1NC(=O)N1CCC(CNC(C)=O)CC1 | 2.478%
100 | CC(C)CN1CCCC1c1ccc(C(=O)Nc2cn(C)nn2)s1 (stereo not given) | 6.317%
101 | Cc1ncc(C(=O)N2CCC(C(=O)NC3CCCC3)C2)c(C)n1 (stereo not given) | 133.9%
102 | CNC(=O)C1Cn2ccnc2C2(CCN(C(=O)c3ccoc3C)CC2)O1.O=C(O)C(F)(F)F (stereo not given) | 5.988%
103 | CCC(C(=O)NC1CCN(S(C)(=O)=O)CC1)n1cccn1 (stereo not given) | -1.013%
104 | CN1CCN(CC[C@@H]2CC[C@H](O)[C@@H](C(=O)Nc3ccccc3)O2)CC1 | -5.857%
105 | O=C(O)C(F)(F)F.O=S(=O)(C1CC1)N1CCO[C@H]2[C@@H](Oc3ncccc3F)CC[C@@H]21 | 120.5%
